Assay outcomes deposited in PubChem BioAssay by National Center for Advancing Translational Sciences (NCATS).
Hits are enriched below; roughly 8.3% of the tested compounds scored in any of these assays.
HCMV antiviral: qHTS Assay for inhibitors of the human cytomegalovirus (HCMV); HFF cells, HCMV-luciferase reporter, 72 h; hits give low values; AID 1259415, 2018; activity change, negative = inhibition, % at 57.5 µM; 410,000 compounds, 4.5% hits; in the data active means activity change below about -60%; inconclusive means no clear call, values can overlap the other calls; inactive means above about -39%
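Luciferase read-out from HCMV-luciferase-infected HFFs (MOI 1 PFU/cell) 72 h post infection at 37C; compounds added after 16 h cell attachment; activity normalized between buffer-only basal and Salinomycin (10uM) inhibitor controls.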
FMDV antiviral: High Throughput Screening for Foot and Mouth Disease Virus Antivirals; FMDV antiviral cell-based qHTS; Potency, µM (series often up to 57.9 µM), without a hit: at the top dose activity change, negative = inhibition, hits mostly inhibitors; 410,000 compounds, 1.2% hits; calls by dose curve; tested in HEK293T cells; further: read-out not given here; potency means the concentration at half of the fitted maximal effect; nearly all actives have a fitted effect of over 45% in size
HCV inh: qHTS Assay for Inhibitors of Hepatitis C Virus (HCV); 340,000 compounds, 3.4% hits; Potency, µM (doses to about 41.8 µM), for the others: at the top dose activity change, negative = inhibition, usual class: inhibitors; Huh7.5.1 HCVcc-Cre infection, luciferase reporter, 44 h; further: potency means the concentration at half of the fitted maximal effect
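After 44 h co-culture of compound, cells and HCVcc-Cre (~0.5 moi), substrate is added for 15 min at room temperature and luciferase measured over 15 sec. Cells were seeded at 1,000/well and pre-cultured 4 h.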
LASV entry inh: qHTS for Inhibitors of binding or entry into cells for Lassa Virus; Lassa virus pseudotype entry inhibition, cell reporter; Potency, µM (series often up to 37.9 µM), inactives show at the highest dose activity change, negative = inhibition, usual class: inhibitors; 300,000 compounds, 1.2% hits; calls by dose curve; tested in HEK293 cells; further: potency means the concentration at half of the fitted maximal effect; nearly all actives have a fitted effect of over 50% in size
FBPA Giardia inh: qHTS Assay for Inhibitors of Fructose-1,6-bisphosphate Aldolase from Giardia Lamblia; Potency, µM (doses to about 59.6 µM), without a hit: top-dose activity, negative = inhibition, hits mostly inhibitors; A8B2U2; 290,000 compounds, 0.71% hits; purified Giardia FBPA; further: potency means the concentration at half of the fitted maximal effect; nearly all actives have a fitted effect of over 55% in size
Target sequence (A8B2U2 whole entry, looked up): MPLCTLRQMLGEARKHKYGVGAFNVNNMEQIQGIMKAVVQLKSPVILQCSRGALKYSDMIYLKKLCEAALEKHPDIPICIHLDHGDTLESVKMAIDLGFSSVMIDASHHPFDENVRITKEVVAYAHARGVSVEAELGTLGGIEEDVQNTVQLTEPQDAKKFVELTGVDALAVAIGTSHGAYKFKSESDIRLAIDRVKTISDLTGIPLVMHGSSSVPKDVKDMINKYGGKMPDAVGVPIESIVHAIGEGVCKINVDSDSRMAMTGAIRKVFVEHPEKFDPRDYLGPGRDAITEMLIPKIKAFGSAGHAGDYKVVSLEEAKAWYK
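40 nM FBPA preincubated 10 min at RT with compound (up to 57.5 uM final), then substrate plus GAPDH/TPI/NAD/arsenate coupling and diaphorase/resazurin added. Fluorescence read after 20 min at RT, 525/598 nm.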
MARV entry inh: qHTS for inhibitors of binding or entry into cells for Marburg Virus; Potency, µM (top dose mostly 37.8 µM), for the others: at the highest dose activity change, negative = inhibition, most hits filed as inhibitors; 300,000 compounds, 1.8% hits; Marburg virus pseudotyped entry inhibition, cell reporter; calls by dose curve; tested in HEK293 cells; further: potency means the concentration at half of the fitted maximal effect
The depositor's hits bear a star; ! = a repeat was not active; [ ] = dose if it differs, or a comment. Unless noted, the call rests on the fitted dose curve; in most records, active means well fitted curve in the direction sought with a large enough effect; inconclusive means small, poorly fitted or top-dose-only effect, or another doubt; inactive means no such curve, though single readings can be large; an effect the other way counts as inactive or inconclusive. On the % scale 0 is the no-effect control and ±100 the full control effect.

Screening C=CCN=c1scc(-c2ccc3c(c2)NC(=O)CO3)n1/N=C(\C)c1ccccn1 returned HCMV antiviral -95.0*, FMDV antiviral 17.8µM*, HCV inh inconclusive, LASV entry inh inconclusive, FBPA Giardia inh 4.2% and MARV entry inh inconclusive.
`COc1ccc(-c2cc(C(F)(F)F)nc(SCC(=O)NCCc3ccc(OC)c(OC)c3)n2)cc1` gave HCMV antiviral -11.8, FMDV antiviral -26.5%, LASV entry inh 15.4%[46.1 µM] and MARV entry inh 19.6%[46.1 µM].
For CCOC(=O)[C@]12Cc3ccccc3[C@H]1N(CCC(=O)OC)C(=O)c1cc(OC)ccc12 the results were HCMV antiviral -99.4* and FMDV antiviral 28.2µM*.
For O=C(Nc1ccc(Cl)c(S(=O)(=O)Nc2ccccc2Cl)c1)c1cccs1 the results were HCMV antiviral -16.9, FMDV antiviral 40.5%, HCV inh -7.0%, LASV entry inh inconclusive, FBPA Giardia inh 4.1% and MARV entry inh -30.9%.
Screening Cc1nc2ccccc2n1CC(O)COc1ccc(Br)cc1 (centres undefined) returned HCMV antiviral -80.3*, FMDV antiviral inconclusive, HCV inh inconclusive, FBPA Giardia inh -3.8% and MARV entry inh inconclusive.
For COCCN(CCOC)C(=O)c1cc2c(=O)n3ccccc3nc2n1C the results were HCMV antiviral -1.6, FMDV antiviral 3.8% and LASV entry inh 1.3%[46.1 µM].
`COC(=O)C[C@H]1c2ccccc2[C@H]2C(=C[C@@H](C)[C@H]3C(=O)N(O)C(=O)[C@H]32)N1C(=O)OC` gave FBPA Giardia inh 3.9%[12.9 µM].
For CC(C)(C)S(=O)N1Cc2ccc(CO)cc2[C@@H]1CCO (some centres undefined) the results were HCMV antiviral -3.7, FMDV antiviral 39.8µM* and HCV inh -3.5%[8.37 µM].
`N=c1n(N)c2ccccc2n1CC(=O)c1ccc(Br)cc1` gave HCMV antiviral 38.1, FMDV antiviral 16.4%, HCV inh 12.6µM*, LASV entry inh inconclusive, FBPA Giardia inh -20.0% and MARV entry inh inconclusive.
Screening COc1ccc2c(c1)CCc1cnc(-n3ncc(C(=O)N4CCN(CCO)CC4)c3C3CC3)nc1-2 returned FMDV antiviral -8.9%.
For Cc1nc(N)nc(Cl)c1Cc1ccc(Cl)cc1 the results were HCMV antiviral -61.2*, FMDV antiviral -12.7%, HCV inh 15.1%, LASV entry inh -9.5%[46.1 µM], FBPA Giardia inh -6.2% and MARV entry inh inconclusive.
`CCC[C@H](CN[C@@H](CNC)[C@H](C)CC)NCCc1cc(C(F)(F)F)cc(C(F)(F)F)c1` gave HCMV antiviral -78.0*, FMDV antiviral inconclusive, HCV inh inconclusive and FBPA Giardia inh 11.2%.
For CCOC(=O)c1c(-c2ccc(OC)c(OC)c2)csc1NC(=O)c1ccc(C)cc1 the results were HCMV antiviral -5.9, FMDV antiviral -0.7%, LASV entry inh -15.0%[46.1 µM] and MARV entry inh -2.3%[46.1 µM].
`Fc1ccccc1-n1ncc2c1ncn1nc(COc3ccc(Cl)cc3)nc21` gave HCMV antiviral 6.1, FMDV antiviral -14.9%, LASV entry inh 16.3%[46.1 µM] and MARV entry inh 22.9%[46.1 µM].
Screening OC[C@H]1OC(O)[C@H](O)[C@@H](O)[C@@H]1O (some centres undefined) returned FBPA Giardia inh -2.2%.
CCCn1c(CN2CCN(c3ccc(OC)cc3)CC2)nc2c1c(=O)[nH]c(=O)n2C was read as HCMV antiviral 5.4, FMDV antiviral 0.0%, LASV entry inh -0.4%[46.1 µM] and MARV entry inh 2.2%[46.1 µM].
`CCc1cccc(NC(=O)C2CCCN(c3ncnc4c3nc3n4CCCCC3)C2)c1` (centres undefined) gave HCMV antiviral inconclusive, FMDV antiviral inconclusive, HCV inh 11.2µM*, LASV entry inh inconclusive, FBPA Giardia inh -8.6% and MARV entry inh inconclusive.
`CCCCCCCCCC(=O)NC(CN1CCOCC1)[C@H](O)c1ccccc1` (some centres undefined) gave LASV entry inh inconclusive, FBPA Giardia inh -0.5% and MARV entry inh 15.8µM*.
For COc1ccc(OCC(=O)Nc2nccs2)cc1 the results were HCMV antiviral 19.7, FMDV antiviral -64.3%, HCV inh 13.0%, LASV entry inh inconclusive, FBPA Giardia inh 1.0% and MARV entry inh inconclusive.
`Cc1ccc(Sc2ncccc2COC(=O)Nc2ccccc2)cc1` gave HCMV antiviral 13.7, FMDV antiviral -4.2%, HCV inh inconclusive, LASV entry inh 15.8µM*, FBPA Giardia inh -2.3% and MARV entry inh -28.5%.
Screening CCOCCn1c(=NC(=O)c2ccc(S(=O)(=O)N3CCOCC3)cc2)sc2cc(S(N)(=O)=O)ccc21 returned HCMV antiviral -62.6*, FMDV antiviral -24.3%, HCV inh 22.4µM*, LASV entry inh 17.4%[46.1 µM], FBPA Giardia inh -0.6% and MARV entry inh -0.1%[46.1 µM].
`COc1ccc(C(=O)CSc2nnc(CNc3ccc(C)cc3C)n2Cc2ccco2)cc1` gave HCMV antiviral 41.1, FMDV antiviral -18.2%, HCV inh 6.31µM*, LASV entry inh inconclusive, FBPA Giardia inh -0.4% and MARV entry inh -40.1%.
O=C(CCc1nnc2n(Cc3ccccc3Cl)c(=O)c3ccccc3n12)Nc1ccccc1 was read as HCMV antiviral -19.9, FMDV antiviral -3.8% and MARV entry inh -14.1%[46.1 µM].
For C(=N\Nc1nc2ccccc2[nH]1)/C1CCCCC1 the results were HCMV antiviral -86.9*, FMDV antiviral 19.1%, HCV inh 6.0%, LASV entry inh inconclusive, FBPA Giardia inh 4.2% and MARV entry inh 4.7%[46.1 µM].
For O=C1CCCCC1CCS(=O)(=O)NCc1ccccc1 (centres undefined) the results were HCMV antiviral 0.6.
Screening OC[C@@H](O)C(O)[C@H](O)[C@H](O)CO (some centres undefined) returned FBPA Giardia inh -5.8%.
Screening O=C(NC1CCCC1)c1ccc2c(c1)N(Cc1ccccc1)CCS2 returned HCMV antiviral -7.9, FMDV antiviral 5.4%, HCV inh inconclusive and FBPA Giardia inh -10.7%.
`Fc1ccccc1/C=N/N1CCN(Cc2ccccc2Cl)CC1` gave HCMV antiviral 10.7, FMDV antiviral 29.1%, HCV inh 19.3%, LASV entry inh -2.0%, FBPA Giardia inh inconclusive and MARV entry inh 7.1%.
